PHOSPHO1 inh = blocks human PHOSPHO1 phosphatase activity. Q8TCT1. recombinant PHOSPHO1, absorbance phosphatase assay. inhibition, % at 13.3 µM. actives 1.1% (n = 290,000). AID 1565; in the data active = inhibition above about 60%
Target sequence (Q8TCT1 whole entry, looked up): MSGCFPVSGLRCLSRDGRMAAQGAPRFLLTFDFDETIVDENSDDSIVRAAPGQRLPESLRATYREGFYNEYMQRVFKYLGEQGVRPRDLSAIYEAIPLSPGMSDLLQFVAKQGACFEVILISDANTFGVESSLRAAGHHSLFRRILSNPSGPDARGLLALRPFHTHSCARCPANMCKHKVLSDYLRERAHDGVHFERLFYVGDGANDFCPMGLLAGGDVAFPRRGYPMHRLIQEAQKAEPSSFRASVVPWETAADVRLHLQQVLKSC
PABP1 MLLE inh = blocks PAM2 peptide binding to the PABP1 MLLE domain; inhibition, % at 20 µM; GST-MLLE / FITC-PAM2 fluorescence polarization; actives 0.36% (n = 360,000); P11940; in the data active = inhibition above about 35%, passing the limit was not always enough
eIF4H FP inh = inhibitors of RNA binding by human eIF4H; Q15056; AID 2012; inhibition, % at 35 µM; actives 0.94% (n = 290,000); eIF4H fluorescence polarization binding assay;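 note: calls also rest on retests at 20 µM and on dose response follow-up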
Efa HMGR inh = blocks class II HMG-CoA reductase of Enterococcus faecalis | purified E. faecalis HMGR, NADPH absorbance 340 nm kinetic | actives 0.41% (n = 190,000) | inhibition, % at 10 µM;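 active = inhibition above a set limit, the median over all tested compounds plus 3 SD, cut at about 9.5% in these data; inconclusive = no clear call, values can overlap the other calls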;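 note: enzyme runs in reverse so mevalonate oxidation gives rising NADPH absorbance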
PABP FP inh = blocks human PABP binding to poly(A) RNA | fluorescence polarization | calls only at 35 µM | actives 1% (n = 290,000);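 note: calls also rest on retests at 20 µM and on dose response follow-up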
Each line names hits and unclear results; the compound was inactive in the other large screens. The list is not random: actives were taken first. Their share in the collection is about 2.4%. Unless noted, the rule behind the calls is not given here.

CCCCCCCn1c2c(c(=N)c3ccccc31)CCC2	PABP FP inh active
O=C(Cc1ccc(Cl)cc1)NNC(=O)C1CC=CCC1C(=O)O (stereo not given)	none (no result: Efa HMGR inh)
C=CC[C@H](CC(=O)N(CCO)Cc1ccccc1)C(=O)N[C@H](COC(=O)[C@@H](CC=C)CC(=O)OC(C)(C)C)c1ccccc1	none (no result: PHOSPHO1 inh, eIF4H FP inh, Efa HMGR inh, PABP FP inh)
O=c1cnn([C@@H]2O[C@H](CO)[C@@H](O)[C@H]2O)c(=O)[nH]1	none
C=CCN1C(=O)C2(NNc3ccccc3O2)c2ccccc21 (stereo not given)	PHOSPHO1 inh 87, eIF4H FP inh 101, PABP FP inh active
CCN1CCN(C2=C(NS(=O)(=O)c3ccc(NC(C)=O)cc3)C(=O)c3ccccc3C2=O)CC1	none (no result: Efa HMGR inh)
CCNC(=O)NC(=O)C(C)OC(=O)c1cccn1C (stereo not given)	none
S=C(NCc1ccccc1)Nc1cccc2cnccc12	none (no result: Efa HMGR inh)
Cc1ccc(NC2=CC(=O)CC(C)(C)C2)c(N)c1	eIF4H FP inh 82, PABP FP inh active
O=C1C=C(C2OC(CO)C(O)C2O)C(=O)N1 (stereo not given)	PABP1 MLLE inh 43 (no result: PHOSPHO1 inh, eIF4H FP inh, Efa HMGR inh, PABP FP inh)
O=C1C(NS(=O)(=O)c2cccs2)=C(N2CCN(c3cccc(Cl)c3)CC2)C(=O)c2ccccc21	eIF4H FP inh 2.3, PABP FP inh active
O=C(O)c1cccc(OS(=O)(=O)c2cc(Br)ccc2Br)c1	none (no result: PHOSPHO1 inh, eIF4H FP inh, Efa HMGR inh, PABP FP inh)
CSc1nsc(SCC(=O)NCc2ccccc2)n1	PABP1 MLLE inh 40 (no result: PHOSPHO1 inh, Efa HMGR inh)
O=C(c1ccco1)N1CCN(Cc2nc(Cc3ccccc3)no2)CC1	PHOSPHO1 inh 60.1
O=C(Nc1ccc2nn(-c3ccccc3)nc2c1)c1ccco1	none
CCN(C[C@H]1N[C@@](Cc2ccccc2)(C(=O)OC)[C@H]2C(=O)N(C)C(=O)[C@@H]12)C(=O)COC	none (no result: PHOSPHO1 inh, eIF4H FP inh, Efa HMGR inh, PABP FP inh)
S=c1nc(-c2ccccc2)n(Cc2ccco2)c2c1CCCC2	PHOSPHO1 inh 88.7 (no result: PABP1 MLLE inh)
CSCC[C@H](NC(=O)OC(C)(C)C)c1nnc(SCc2ccc(F)cc2)o1	none
COc1ccc(-c2oc3ccccc3c2C#Cc2cncn2C)cc1	none (no result: PHOSPHO1 inh, eIF4H FP inh, Efa HMGR inh, PABP FP inh)
COC(=O)[C@@H](NC(=O)Nc1ccc(S(N)(=O)=O)cc1)C(C)C	none
COc1cc(/C=N/NC(=O)c2ccccn2)cc2c1OCO2	eIF4H FP inh inconclusive, PABP FP inh active
CCOc1ccc(Oc2c(/C=N/NC(N)=O)c(C)nn2-c2ccccc2)cc1	none
CCCn1c2ccccc2c2nnc(SC(CC)C(=O)Nc3cc(C)on3)nc21 (stereo not given)	none
ON/C=N/C(=S)Nc1ncc(C(F)(F)F)cc1Cl	PABP1 MLLE inh 38, Efa HMGR inh 18
Cc1ccc(C2CC2c2n[nH]c(=S)n2-c2ccc(C)cc2)cc1 (stereo not given)	PHOSPHO1 inh 90
COc1ccc(CC(=O)OCc2cc(=O)n3cc(Br)ccc3n2)cc1OC	Efa HMGR inh 17
NC(=O)c1oc2ccc(Cl)cc2c1N	none
CCOC(=O)C1CCCN(C(=O)c2ccccc2SCCOC)C1 (stereo not given)	PABP1 MLLE inh 40
O=C1Cc2cc(S(=O)(=O)N3CCN(c4ccc(O)cc4)CC3)ccc2N1	none (no result: PHOSPHO1 inh, eIF4H FP inh, Efa HMGR inh, PABP FP inh)
CCOC(=O)C1=C(C)Nc2nc(=S)[nH]n2C1c1ccc(Cl)cc1 (stereo not given)	PHOSPHO1 inh 97
COc1cc(N2CN=c3s/c(=C\c4ccccn4)c(=O)n3C2)cc(OC)c1OC	none
C/C=C/c1cccc(-c2nc(C(=O)NC3CCC3)cc3c2[C@@H](CCO)N(S(=O)C(C)(C)C)C3)c1 (stereo not given in full)	none (no result: PHOSPHO1 inh, eIF4H FP inh, Efa HMGR inh, PABP FP inh)
O=[N+]([O-])c1ccc(Sc2ccccc2Cl)nc1	PHOSPHO1 inh 97
CCOC(=O)N1CCN(CC(O)COc2ccc(C)c(C)c2)CC1 (stereo not given)	none (no result: Efa HMGR inh)
COc1ccc(CCNC(=O)CCS(=O)(=O)c2ccc3nc(C)sc3c2)cc1OC	none (no result: Efa HMGR inh)
Cc1ccc(-n2c(C3CC3c3ccc(Cl)cc3)n[nH]c2=S)cc1 (stereo not given)	PHOSPHO1 inh 97
Cc1cc(C)nc(NS(=O)(=O)c2ccc(NC(=O)C3(c4ccccc4)CCCC3)cc2)n1	none
CC(OC(=O)c1ccccc1NCCO)C(=O)NC1CCCCC1C (stereo not given)	none (no result: PHOSPHO1 inh, eIF4H FP inh, Efa HMGR inh, PABP FP inh)
CC[n+]1c(/C=C/Nc2ccccc2)sc2ccccc21	PHOSPHO1 inh 98, PABP FP inh active
O=C1CC(=O)Nc2cc(S(=O)(=O)N3CCN(c4ccc([N+](=O)[O-])cc4)CC3)ccc2N1	eIF4H FP inh 70 (no result: Efa HMGR inh)
CC[n+]1ccccc1/C=C/Nc1ccccc1	PABP FP inh active
Cc1nn(-c2ccccc2)c(Oc2ccccc2)c1C=O	eIF4H FP inh active, PABP FP inh active
COCCSc1ccccc1C(=O)N1CCc2ccccc2C1	PHOSPHO1 inh 60
